This note sets out measurements from the supplement of paper PMC10338343.

± gives the standard deviation.

The test system of the test is MILI (PIWIL2) piRISC loaded with L1MC piRNA (26 nt). The experiment in a line: pre-steady-state target cleavage rate (min^-1); guide: L1MC piRNA 5'p-UAACUAAAUACUAUGCAAGCUGUAGG; MIWI and MILI are mouse PIWI proteins and EfPiwi is from a freshwater sponge; tags in brackets are library labels; higher = faster piRNA-guided slicing of the target. The gist of the method:
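The pre-steady-state cleavage rate came from a burst-and-steady-state fit to pooled data from three Cleave-'n-Seq trials, in which uncleaved targets were sequenced and normalised to depth and to weakly complementary targets. Each reaction held 0.1 nM transcribed, DNA-blocked target RNA library and 1 nM active affinity-purified piRISC carrying one synthetic guide, with or without 500 nM GTSF1 partner protein, in HEPES–potassium acetate buffer at 33 °C for 0–8 or 0–960 min. k3 was capped at 0.0001 min^-1.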

Setting [1] is: auxiliary factor: 500 nM mouse GTSF1.
[2] abbreviates: auxiliary factor: none (no GTSF1).

Turning to UCCUGGUACAGCUUGCAUAGAAAUUAGUUA, the “pre-steady-state target cleavage rate” value by setting is: under setting [1], 0.0374 ± 0.011; under setting [2], 0.00311 ± 0.0031.

For the sequence UCCUGGAACAGCUUGGUAAGUAUUUAGUUA, the “pre-steady-state target cleavage rate” value is, setting by setting: under setting [1], 0.115 ± 0.014; under setting [2], 0.00498 ± 0.0019.

Take UCCUGGAUCAGCUUGGAUAGUUUUUAGUUA: the “pre-steady-state target cleavage rate” value under setting [1] was 0.0521 ± 0.0089 and the “pre-steady-state target cleavage rate” value under setting [2] worked out at 0.00364 ± 0.0024.

For the sequence UCCUGGAUCACCUUGCAAAGUAUUUAGUUA, the “pre-steady-state target cleavage rate” value reads like this: under setting [1], 0.0687 ± 0.012; under setting [2], 0.0045 ± 0.0025.

Regarding UCCUGGAUGUGCAUGGAUAGUAUUUAGUUA, the “pre-steady-state target cleavage rate” value is 0.11 ± 0.013 under setting [1] and 0.0094 ± 0.0023 under setting [2].

Regarding UCCUGGAUGUCGAAGCAUAGUAUGUUAGUUA, the “pre-steady-state target cleavage rate” value reads like this: under setting [1], 0.0233 ± 0.0059; under setting [2], 0.00487 ± 0.0021.

Take UCCUGCUACAGCAUGCAUAGUAAUUAGUUA: the “pre-steady-state target cleavage rate” value was determined as 0.225 ± 0.022 under setting [1] and 0.00692 ± 0.0027 under setting [2].

Consider UCCUGGAUGUCGAUGCAUAGUCUUUAGUUA, for which the “pre-steady-state target cleavage rate” value under setting [1] was 0.0205 ± 0.0056 and the “pre-steady-state target cleavage rate” value under setting [2] is 0.00627 ± 0.002.

Regarding UCCUGCUACAGCUUGGAUAGUAUUUUGUUA, the “pre-steady-state target cleavage rate” value by setting is: under setting [1], 0.109 ± 0.019; under setting [2], 0.00311 ± 0.003.

Regarding UCCUGGAUGUGCUUGAUAGUAUUUAGUUA, the “pre-steady-state target cleavage rate” value under setting [1] amounted to 0.00721 ± 0.0036 and the “pre-steady-state target cleavage rate” value under setting [2] was found to be 0.00463 ± 0.002.
